Rows were chosen to be rich in hits. Some 2.8% of all compounds tested hit in one or more screens of this group.
Pol eta inh: DNA polymerase eta (human) inhibition. actives 1.2% (n = 390,000). recombinant Pol eta, fluorescent DNA replication assay. Q9Y253. AID 588591. Potency, µM (top dose mostly 114 µM), for the others: at the top dose activity change, negative = inhibition, usual class: inhibitors; note: potency is the fitted concentration of half-maximal effect; % is set by controls: 0 for no effect and ±100 for the full control effect
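Fluorescent replication assay: 50 nM final substrate added after a 15 min room-temperature compound preincubation with 10 nM enzyme. Signal taken at 0 min and again at 10 min.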
FEN1 inh-1: blocks human flap endonuclease 1; actives 0.35% (n = 390,000); Recombinant FEN1 flap cleavage, fluorescence, 15 min; AID 588795; Potency, µM (doses to about 114 µM), for inactives: top-dose activity change, negative = inhibition, hits mostly inhibitors; note: potency is the fitted concentration of half-maximal effect; % is set by controls: 0 for no effect and ±100 for the full control effect; nearly all actives have a fitted effect of over 65% in size
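Nuclease activity of 10 nM FEN1 was measured after 15 min of room-temperature exposure to titrated compounds, by adding 50 nM flap substrate and reading plates at 0 and 15 min.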
Pol iota inh: DNA polymerase iota (human) inhibition. Q9UNA4. Pol iota fluorescent replication assay, 10 min. Potency, µM (titrated, usually from 115 µM), for the others: at the top dose activity, negative = inhibition, hits mostly inhibitors. actives 1% (n = 390,000); note: potency is the fitted concentration of half-maximal effect
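Pol iota at 10 nM preincubated 15 min with compounds at room temperature; reaction started with fluorescent substrate, 50 nM final. Fluorescence read kinetically at 0 and 10 min; buffer-only wells as negative control.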
Pol beta inh: inhibitors of human DNA polymerase beta; Pol beta primer extension/strand displacement, fluorescence kinetic; Potency, µM (highest dose often 114 µM), for inactives: at the top dose activity change, negative = inhibition, actives largely listed as inhibitors; actives 1.3% (n = 340,000); note: potency is the fitted concentration of half-maximal effect; % is set by controls: 0 for no effect and ±100 for the full control effect
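Kinetic readout of DNA synthesis with strand displacement by Pol beta. Compound and 10 nM enzyme sit 15 min at room temperature; 50 nM substrate starts the reaction, read immediately and at 10 min.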
Pol kappa inh: DNA polymerase kappa (human) inhibition | AID 588579 | purified Pol kappa, fluorescent DNA synthesis assay, 10 min | Q9UBT6 | actives 0.53% (n = 400,000) | Potency, µM (titrated, usually from 107 µM), for the others: at the highest dose activity, negative = inhibition, most hits filed as inhibitors; note: potency is the fitted concentration of half-maximal effect; % is set by controls: 0 for no effect and ±100 for the full control effect
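Here, compound and 10 nM enzyme are combined for 15 min at room temperature; adding 50 nM substrate (final) starts DNA synthesis, tracked by fluorescence at 0 and 10 min against buffer-only wells.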
PI5P4Ka inh: PI5P4K alpha (human) kinase inhibition | P48426 | PI5P4Kalpha enzyme, ADP-Glo luminescence, 60 min; active compounds read low | max response, % | actives 1.2% (n = 330,000); active = max response of -50% or lower; inconclusive = between -30% and -50%; inactive = -30% or higher; note: value at the top dose of about 77 µM; % is set by controls: 0 for no effect and ±100 for the full control effect
Target sequence (P48426 whole entry, looked up): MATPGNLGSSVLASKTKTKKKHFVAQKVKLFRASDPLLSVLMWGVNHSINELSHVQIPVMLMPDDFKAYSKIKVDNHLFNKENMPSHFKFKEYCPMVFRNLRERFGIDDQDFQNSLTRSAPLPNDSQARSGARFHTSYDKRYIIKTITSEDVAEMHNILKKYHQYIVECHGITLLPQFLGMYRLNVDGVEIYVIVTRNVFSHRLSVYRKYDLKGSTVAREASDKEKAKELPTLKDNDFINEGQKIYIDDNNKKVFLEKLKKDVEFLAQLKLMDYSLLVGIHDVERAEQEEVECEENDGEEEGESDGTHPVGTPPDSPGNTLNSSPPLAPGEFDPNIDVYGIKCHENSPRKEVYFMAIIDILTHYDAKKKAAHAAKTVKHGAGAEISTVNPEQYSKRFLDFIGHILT
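ADP-Glo luminescence end-point after a 60 min room-temperature kinase reaction. PI5P4Kalpha and substrate in HEPES pH 7.4 buffer with EGTA, 0.1% CHAPS and 5% DMSO; ATP at 5 microM final.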
FEN1 inh-2: FEN1 inhibition, cherry-pick retest. Potency, µM, usual class: inhibitors. FEN1 flap cleavage, TAMRA/BHQ2 fluorogenic DNA substrate. shares compounds with FEN1 inh-1. actives 79% (n = 880). AID 720498; note: potency is the fitted concentration of half-maximal effect; nearly all actives have a fitted effect of over 60% in size
Starred values were filed as active, the others as inactive; u = inconclusive; x = not tested or not shown; [ ] = remark or other dose. Unless noted, calls come from the whole dose curve; as a rule, active = well fitted curve in the direction sought with a large enough effect; inconclusive = small, poorly fitted or top-dose-only effect, or another doubt; inactive = no such curve, though single readings can be large; an effect the other way counts as inactive or inconclusive.

SMILES	Pol eta inh	FEN1 inh-1	Pol iota inh	Pol beta inh	Pol kappa inh	PI5P4Ka inh	FEN1 inh-2
c1ccc(-c2nc(-n3ccnc3)nc(-n3ccnc3)n2)cc1	u	u	-1%	-12%	-15%	0	43*
Cc1ccc(-n2nnc(-c3nsc(NC(=O)c4ccccc4)n3)c2C)cc1	u	1%	u	2%	-7%[60.1 µM]	x	x
CCOC(=O)N1CCN(CC(=O)Nc2nccs2)CC1	1%	x	x	x	x	4	x
NS(=O)(=O)c1ccc(N=Nc2c(O)c(C(=O)O)cc3ccccc23)cc1	40µM*	u	u	35µM*	-9%	-95*	u
COc1ccc(COCC(O)CN2CCC(CN3C(=O)c4cccc5cccc(c45)C3=O)CC2)cc1OC (stereo unspecified)	-26%	u	9%	3%	5%	2	u
O=C(/C=C/c1ccco1)NC(=S)Nc1cccc(-c2nc3ccccc3o2)c1	32µM*	-14%	u	28µM*	79µM*	-64*	u
Cc1cc(Br)c(NC(=O)CN2CCCC2)c(Br)c1	-4%	-1%	9%	3%	0%	-7	x
COc1ccc(S(=O)(=O)N(CC(=O)O)c2ccccn2)cc1	-2%	1%	45%	7%	-13%	0	x
COc1cccc(-c2nc(N3CCN(C)CC3)c3ccccc3n2)c1O	-10%	50µM*	u	-12%	-28%	9	38*
O=C(O)c1cccc(NC(=S)NC(NC(=O)c2ccccc2[N+](=O)[O-])C(Cl)(Cl)Cl)c1 (stereo unspecified)	-15%	17%	25%	-7%	-10%	-9	x
COc1cc(NC(=O)C(c2ccccc2)c2ccccc2)c(C(=O)O)cc1OC	-14%	-2%	31%	56%	-8%	-3	x
Cc1ccc(C(=O)CSc2nnc(-c3ccccc3)n2-c2ccccc2)cc1	-7%	22%	27%	3%	8%	x	x
CC(C)C(=O)Nc1nnc(S(=O)(=O)N(C)Cc2ccc(F)cc2)s1	-19%	2%	17%	-2%	-1%	x	x
CC(C)C(Sc1nc(-c2ccccc2)cc(-c2ccccc2)c1C#N)C(=O)O (stereo unspecified)	u	3%	-15%	u	-4%	-3	x
CCCCn1c(N)c(N(CCC(C)C)C(=O)COC(=O)c2ccc([N+](=O)[O-])s2)c(=O)[nH]c1=O	u	-17%	79µM*	x	-15%	-4	7.6*
CCc1ccc2nc(NC(=O)c3ccc(N4C(=O)CCC4=O)cc3)sc2c1	-15%	-2%	7%	27%	-14%	-1	x
O=C(O)c1cc(NC(=O)c2ccc([N+](=O)[O-])cc2)cc(NC(=O)c2ccc([N+](=O)[O-])cc2)c1	u	u	-12%	9%	-9%	-4	u
Cc1ccc2oc(=O)c3cc(C(=O)NCCCN4CCCCCC4)sc3c2c1	3%	u	79µM*	-3%	-33%	3	u
CCN(CC)S(=O)(=O)c1ccc2c(c1)N(CC(=O)N(C)Cc1ccccc1)C(=O)CO2	-9%	-10%	46%	24%	-5%	x	x
O=C(Cc1ccccc1)NC(c1ccco1)c1cc(Cl)c2cccnc2c1O (stereo unspecified)	x	x	x	x	x	x	30*
O=C1CCCC(O)=C1N=Nc1ccc(Cl)c(Cl)c1	-18%	4%	-19%	u	-4%	-19	x
Cn1c(N)c(C(=O)CSc2nnc(-c3c[nH]c4ccccc34)n2C2CC2)c(=O)[nH]c1=O	u	20µM*	40µM*	x	-38%	-14	43*
CCC(Sc1nc(-c2ccccc2)c(C#N)c(=O)[nH]1)C(=O)Nc1nnc(C)s1 (stereo unspecified)	6%	u	u	1%	-21%	-25	48*
O=c1c2sc3ccccc3c2n(Cc2ccccc2F)c(=O)n1-c1ccccc1Cl	-20%	-4%	37%	10%	3%	x	x

Source: PubChem BioAssay (National Center for Advancing Translational Sciences (NCATS))
